Pf growth 48h = P. falciparum growth inhibition at 48 hours (one generation). Potency, µM (series often up to 28.7 µM), for inactives: top-dose activity change, negative = inhibition, actives largely listed as inhibitors. AID 504832. 310,000 compounds, 5.9% hits. P. falciparum luciferase growth in erythrocytes, 48 h; further: potency means the concentration at half of the fitted maximal effect; on the % scale 0 is the no-effect control and ±100 the full control effect
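Luciferase-expressing P. falciparum in infected erythrocytes (2% hematocrit, 0.1% parasitemia final) in RPMI 1640/0.5% Albumax were exposed to compound for 48 hours at 37 C, 5% CO2; growth read as luminescence.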
Shiga inhibitor = blocks Shiga toxin action in Vero cells | Vero cells, Shiga toxin protein synthesis inhibition reporter | inhibition, % at 38.7 µM | 290,000 compounds, 9.2% hits | AID 2315; in the data active means inhibition mostly above about 28%, no sharp cut-off; inactive means mostly below about 43%; further: 0% is about no effect
HCMV inh = inhibitors of human cytomegalovirus | 410,000 compounds, 4.5% hits | activity change, negative = inhibition, % at 57.5 µM | HFF cells, HCMV-luciferase reporter, 72 h; hits give low values; in the data active means activity change below about -60%; inconclusive means no clear call, values can overlap the other calls; inactive means above about -39%; further: on the % scale 0 is the no-effect control and ±100 the full control effect
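Compounds were evaluated in HFFs infected with an HCMV luciferase reporter virus (MOI 1 PFU/cell). Luciferase in lysates collected 72 h post infection served as the replication measure.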
Cycloheximide cs = affects cycloheximide protein synthesis inhibition readout, counter-screen; cell reporter, cycloheximide protein synthesis inhibition counterscreen; max response, %; 300,000 compounds, 12% hits; AID 2314; in the data active means max response mostly above about 13%, no sharp cut-off; inactive means mostly below about 14%; further: read at 38.3 µM for the half of the compounds with a filed dose; 0% is about no effect
HCV inh = blocks hepatitis C virus; Huh7.5.1 HCVcc-Cre infection, luciferase reporter, 44 h; AID 651820; 340,000 compounds, 3.4% hits; Potency, µM (doses to about 41.8 µM), without a hit: at the highest dose activity change, negative = inhibition, most hits filed as inhibitors; further: potency means the concentration at half of the fitted maximal effect; on the % scale 0 is the no-effect control and ±100 the full control effect
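Cells seeded at 1,000/well and cultured 4 h, then compounds added followed by HCVcc-Cre virus (~0.5 moi). After 44 h further culture, luciferase substrate was added, plates held 15 min at room temperature, and luminescence read for 15 sec.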
Pf growth 96h = inhibits malaria parasite growth, 96 h. Potency, µM (doses to about 28.7 µM), without a hit: at the highest dose activity change, negative = inhibition, most hits filed as inhibitors. 320,000 compounds, 6.9% hits. P. falciparum luciferase reporter growth, 96 h; further: potency means the concentration at half of the fitted maximal effect; on the % scale 0 is the no-effect control and ±100 the full control effect
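Delayed-death screen, second-generation endpoint: infected erythrocytes, 2% hematocrit, 0.05% parasitemia final; 96 hours at 37 C, 5% CO2; luciferase detection reagent; luminescence decrease equals reduced growth.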
An asterisk follows results filed as active. Hits are enriched below; roughly 21% of the tested compounds scored in any of these assays. Unless noted, the call rests on the fitted dose curve; in most records, active means well fitted inhibition curve with a large enough effect; inconclusive means small, poorly fitted or top-dose-only effect, or another doubt; inactive means no such curve, though single readings can be large or run the other way.

For Cc1nc2ccc(-c3nc4ccccc4[nH]3)cc2[nH]1 the results were Pf growth 48h -44.0%, Shiga inhibitor 59.9*, HCMV inh -3.9, Cycloheximide cs 35.5*, HCV inh -27.4% and Pf growth 96h 300.0%.
O=C(NC1CC1)c1ccc(-c2nc3ccccc3s2)s1 was read as Pf growth 48h -7.9%, Shiga inhibitor 38.0*, HCMV inh -12.4, Cycloheximide cs 23.5, HCV inh inconclusive and Pf growth 96h -13.8%.
CCC1=C(OC(=O)N(CC)CC)N2C(=O)OC(=NCCc3c[nH]c4ccccc34)[C@]2(Cc2ccccc2)[C@H]2C1=CC[C@H]1C(=O)N(CC)C(=O)[C@H]12 was read as Pf growth 48h 9.28µM*, Shiga inhibitor 2.7, HCMV inh -6.9, Cycloheximide cs -1.7, HCV inh inconclusive and Pf growth 96h 13.1µM*.
C=CCn1cc(CN2CCC(C(=O)Nc3cccc(-c4cccc(F)c4)c3)CC2)c(C)n1 was read as Pf growth 48h 14.7µM*, Shiga inhibitor -1.9, HCMV inh -19.6, Cycloheximide cs -2.2, HCV inh inconclusive and Pf growth 96h inconclusive.
Screening O=C(CSc1nnc(Cn2c(=O)sc3ccccc32)n1-c1ccccc1)N1CCCC1 returned Pf growth 48h -0.5%, Shiga inhibitor -3.0, HCMV inh -13.0, Cycloheximide cs -2.5, HCV inh 4.3% and Pf growth 96h inconclusive.
Screening CC(C)C[C@@H](CNCC(=O)[C@H](CC(C)C)NC(=O)c1[nH]cnc1C(=O)N[C@@H](C)CN)NC(=O)c1nc[nH]c1C(=O)N[C@@H](CC(=O)O)C(=O)O returned HCMV inh -9.2 and HCV inh 13.0%.
Screening COc1ccc(-c2cc(-c3ccc(OC)cc3)c(C#N)c(SC)n2)cc1 returned Pf growth 48h 64.9%, Shiga inhibitor 15.4, HCMV inh -27.8, Cycloheximide cs -2.8, HCV inh -5.5% and Pf growth 96h -12.8%.
Screening O=[N+]([O-])c1cc([N+](=O)[O-])c(Oc2cc(F)ccc2F)cc1NN1CCCCC1 returned Pf growth 48h inconclusive, Shiga inhibitor -6.2, HCMV inh -85.2*, Cycloheximide cs -2.2, HCV inh 1.6% and Pf growth 96h inconclusive.
For Cn1c(=O)n(Cc2ccccc2Cl)c(=O)c2c1nc1n2CCN1c1ccccc1 the results were HCMV inh -34.3.
For CCOC(=O)C1(C)NC(c2cccs2)C2C(=O)N(c3ccc(OC)cc3)C(=O)C21 (stereo unspecified) the results were Pf growth 48h 2.9%, Shiga inhibitor -10.2, HCMV inh 5.6, Cycloheximide cs -2.6, HCV inh 23.1% and Pf growth 96h inconclusive.
`O=C(Nc1c2ccccc2nc2ccccc12)C(Cl)(Cl)Cl` gave Pf growth 48h 1.04µM*, Shiga inhibitor 10.4, Cycloheximide cs 1.0, HCV inh inconclusive and Pf growth 96h 35.6%.
For O=C(N/N=C/c1ccc(O)c(O)c1)c1ccc(-n2cnnn2)cc1 the results were Pf growth 48h inconclusive, HCMV inh 3.7, HCV inh inconclusive and Pf growth 96h inconclusive.
Screening Cc1ccc(S(=O)(=O)N2CCC(=O)N(C(COC(=O)Nc3ccccc3)Cc3ccccc3)CC2)cc1 (stereo unspecified) returned Pf growth 48h inconclusive, Shiga inhibitor 20.6, HCMV inh -13.3, Cycloheximide cs 11.5, HCV inh inconclusive and Pf growth 96h 14.7µM*.
O=[N+]([O-])c1cc([N+](=O)[O-])c(Oc2ccc(Br)cc2Br)cc1NN1CCCCC1 was read as Pf growth 48h 58.8%, Shiga inhibitor 1.3, HCMV inh -9.0, Cycloheximide cs -2.1, HCV inh inconclusive and Pf growth 96h 11.7µM*.
Screening O=C(Nc1ccccc1)Nc1ccccc1C(=O)NCC1CC1 returned Pf growth 48h inconclusive, Shiga inhibitor 3.0, HCMV inh -3.9, Cycloheximide cs 12.2, HCV inh -11.1% and Pf growth 96h 11.6%.
`Cc1ccc(NS(=O)(=O)c2ccc3c(c2)CC(=O)N3)c(C)c1` gave Pf growth 48h 15.1%, Shiga inhibitor 1.5, HCMV inh -32.7, Cycloheximide cs 0.9, HCV inh 9.1% and Pf growth 96h 15.7%.
COc1ccc(S(=O)(=O)N2CCN(CC(=O)Nc3cc(Cl)ccc3Cl)CC2)cc1 was read as Pf growth 48h -9.1%, HCMV inh -71.5*, HCV inh -14.6% and Pf growth 96h 10.1%.
`CCCN(c1ccc(C(C)C)cc1)S(=O)(=O)c1ccc2c(c1)oc(=O)n2CC(=O)OCC` gave HCMV inh -9.4.
CC1=NC(=O)C(N=Nc2cccc(C(=O)O)c2)N1c1ccccc1 (stereo unspecified) was read as Pf growth 48h 84.2%, Shiga inhibitor 104.5*, HCMV inh 96.4, Cycloheximide cs 34.9* and HCV inh 17.9%.
O=C(N/N=C\c1ccc([N+](=O)[O-])o1)C1COc2ccccc2O1 (stereo unspecified) was read as Pf growth 48h inconclusive, Shiga inhibitor 66.9*, HCMV inh -84.2*, Cycloheximide cs 22.5*, HCV inh inconclusive and Pf growth 96h -18.2%.
